We go through 40 compounds from PubChem BioAssay (NCATS).

Records with an inconclusive call do not appear. Active and inactive are the calls of the source. Calls follow the shape of the dose curve; as a rule, active = well fitted cell-killing curve with a large enough effect; inconclusive = small, poorly fitted or top-dose-only effect, or effect the other way; inactive = no such curve, though single readings can be large or run the other way.
Potency is read from the fitted curve at half-maximal effect.

This test can be described thus: Viability qHTS for spleen associated tyrosine kinase inhibitor (SYKi) drug resistant MV4-11 cells (AID 1963824). Also: nearly all actives have a fitted effect of over 35% in size. The note with it: SYKi-resistant MV4-11 viability, CellTiter-Glo, 72 h; series mostly up to 45 µM. The essentials:
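SYK-inhibitor-resistant MV4-11 AML cells were seeded at 500 per well onto compound and cultured 72 hours (37 °C, 5% CO2). CellTiter-Glo was then added, and after 10 min at room temperature, luminescence gave viability.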
For `Cc1noc2c1-c1ccccc1C(c1ccc(Cl)cc1)=N[C@H]2CC(N)=O`, the Potency is 0.332 µM (active).

With `CC(C)c1ccc(NC(=O)C(c2ccccc2)N(C)C(=O)Cc2c[nH]c3ccccc23)cc1` (stereo not given), the Potency was 18.4 µM (active).

Consider `COC1CC(=O)C23C(=O)NC(CC(C)C)C2C(C)C(C)=CC3/C=C(\C)CCC1O` (stereo not given), for which the Potency was 7.96 µM (active).

Regarding `CC1CCC2C(C)(C)C(O)CCC2(C)C12Cc1c(O)cc3c(c1O2)CN(C(CCC(N)=O)C(=O)O)C3=O` (stereo not given), the Potency result was “inactive”.

With `CCN(CC)CCCCNc1ncc2cc(-c3c(Cl)cccc3Cl)c(NC(=O)NC(C)(C)C)nc2n1`, the Potency is 0.58 µM (active).

On to `CCCCC1CCN(CCCN2C(=O)CCc3ccccc32)CC1`, for which the Potency was 2.59 µM (active).

With `[2H]C([2H])([2H])C(OC(=O)[C@H](C)N[P@](=O)(OC[C@H]1O[C@@H](n2ccc(=O)[nH]c2=O)[C@](C)(F)[C@@H]1O)Oc1ccccc1)C([2H])([2H])[2H]`, the Potency was 9.2 µM (active).

For the compound `CC1CCC2(NC1)OC1C(O)C3C4CCC5CC(O[C@@H]6O[C@H](CO)[C@@H](O)[C@H](O)[C@H]6O[C@@H]6O[C@@H](C)[C@H](O)[C@@H](O)[C@H]6O)CCC5(C)C4CCC3(C)C1C2C` (stereo not given in full), the Potency entry is “inactive”.

With `Cc1[nH]c(/C=C2\C(=O)Nc3cc(-c4ccccc4)ccc32)c(C)c1CCC(=O)O`, the Potency was 10.3 µM (active).

With `CC1OC(OC2C(O)COC(O[C@@H]3[C@@H](O)[C@@H](O)[C@H](OC4C(OC(=O)[C@]56CCC(C)(C)CC5C5=CCC7[C@@]8(C)C[C@H](O)[C@H](OC9OC(CO)C(O)C(O)C9O)[C@@](C)(CO)C8[C@H](O)C[C@@]7(C)[C@]5(C)CC6)OCC(O)C4O)O[C@H]3C)C2O)C(O)C(O)C1O` (stereo not given in full), the Potency is 1.23 µM (active).

Take `COc1cc(COC2OC(CO)C(O)C(O)C2O)cc(OC)c1O` (stereo not given): the Potency entry is “inactive”.

On to `CN(C)CC1CCn2c(c(C3=C(c4cn(C)c5ccccc45)C(=O)NC3=O)c3ccccc32)C1` (stereo not given), for which the Potency was 2.91 µM (active).

For `Cc1ccc(NC(=O)C(C)C)cc1C1CCN(Cc2ccc(Oc3ccc(F)c(F)c3)cc2)CC1`, the Potency is 4.61 µM (active).

On to `CCOC(=O)CCN(C(=O)c1ccc2c(c1)nc(CNc1ccc(C(=N)N)cc1)n2C)c1ccccn1`, for which the Potency result is “inactive”.

Take `CC(C)(C)n1nc(Cc2cccc([N+](=O)[O-])c2)c2c(N)ncnc21`: the Potency is 5.17 µM (active).

For the compound `COc1ccc(N(C)c2nc(C)nc3ccccc23)cc1`, the Potency was 0.0042 µM (active).

Take `CO[C@H]1C[C@@H]2CC[C@@H](C)[C@@](O)(O2)C(=O)C(=O)N2CCCC[C@H]2C(=O)O[C@H]([C@H](C)C[C@@H]2CC[C@@H](OC(=O)C(C)(CO)CO)[C@H](OC)C2)CC(=O)[C@H](C)/C=C(\C)[C@@H](O)[C@@H](OC)C(=O)[C@H](C)C[C@H](C)/C=C/C=C/C=C/1C`: the Potency was 10.2 µM (active).

For `Cc1nc(C)c(CN2CCN(C(c3ccc(F)cc3)c3ccc(F)cc3)CC2)nc1C`, the Potency was 14.8 µM (active).

`CCCSc1nc(N[C@@H]2C[C@H]2c2ccc(F)c(F)c2)c2nnn([C@@H]3C[C@H](OCCO)[C@@H](O)[C@H]3O)c2n1`: the Potency was 23.1 µM (active).

Regarding `C[C@@]12CC3(S(=O)(=O)O)OC(O1)[C@]1(COC(=O)c4ccccc4)[C@H]3C[C@]21O[C@@H]1O[C@H](CO)[C@@H](O)[C@H](O)[C@H]1O`, the Potency result was “inactive”.

For the compound `CC(C)c1cc2c(N3CCN(C4=NCC(C)(C)S4)CC3)ncnc2s1`, the Potency was 5.8 µM (active).

Regarding `CN(C/C=C/c1ccccc1)Cc1cccc2ccccc12`, the Potency result was “inactive”.

`Cc1ncsc1-c1ccc([C@H](C)NC(=O)[C@@H]2C[C@@H](O)CN2C(=O)[C@@H](NC(=O)COCCCOCCNC(=O)C[C@@H]2N=C(c3ccc(Cl)cc3)c3c(sc(C)c3C)-n3c(C)nnc32)C(C)(C)C)cc1`: the Potency is 0.0023 µM (active).

On to `CC(C)c1ccc(-c2cc(=O)c3ccccc3o2)cc1`, for which the Potency is 13 µM (active).

In the case of `CC1(C)CC2C(O)C3=C(CC(C)(O)C2C1)C(=O)OC3O` (stereo not given), the Potency entry is “inactive”.

Take `Cc1cc(C)c(S(=O)(=O)N(Cc2ccc(-c3cccc(S(C)(=O)=O)c3)cc2)Cc2ccc(C(F)(F)F)o2)c(C)c1`: the Potency was 0.0461 µM (active).

As to `COc1cc(O)c(C(=O)CCc2ccc(O)cc2)c(O[C@@H]2O[C@H](CO)[C@@H](O)[C@H](O)[C@H]2O)c1`, the Potency is 11.2 µM (active).

Take `C/C=C(/COC(=O)/C(C)=C/C)C(=O)OC/C=C/c1ccc(OC)cc1`: the Potency was 12.8 µM (active).

In the case of `OC(CNCCc1c[nH]c2ccccc12)Cn1c2ccccc2c2ccccc21` (stereo not given), the Potency was 5.17 µM (active).

As to `C[C@H](NC(c1cccc(C[P+](=O)O)c1)[C@H](C)O)c1ccc(Cl)c(Cl)c1` (stereo not given in full), the Potency result was “inactive”.

As to `CC1=CC(=O)[C@@]2(C(C)C)C[C@@H]12`, the Potency was 13 µM (active).

In the case of `COc1ccccc1-c1nc(SCC(=O)Nc2ccc(C)c(C)c2)n[nH]1`, the Potency is 16.4 µM (active).

Regarding `CC(C)(O)/C=C/C(=O)[C@](C)(O)[C@H]1[C@H](O)C[C@@]2(C)[C@@H]3CC=C4[C@@H](C[C@H](O[C@@H]5O[C@H](CO)[C@@H](O)[C@H](O)[C@H]5O)C(=O)C4(C)C)[C@]3(C)C(=O)C[C@]12C`, the Potency was 6.11 µM (active).

Consider `CC(=O)O[C@@H]1[C@@H](O)[C@H](C)O[C@@H](O[C@H]2[C@@H]3C=CO[C@@H](O[C@@H]4O[C@H](CO)[C@@H](O)[C@H](O)[C@H]4OC(C)=O)[C@@H]3[C@@]3(CO)O[C@@H]23)[C@@H]1OC(=O)/C=C/c1ccc(O)cc1`, for which the Potency entry is “inactive”.

With `COc1ncc(Nc2ncc([C@@H](C)N3CCN(S(C)(=O)=O)CC3)cc2-c2nc(C)nc(N)n2)cc1F`, the Potency result is “inactive”.

As for `C[C@@H]1C[C@@H]([C@@H](O)C(C)(C)O)O[C@H]2C[C@@]3(C)C(=C12)C[C@H](O)[C@H]1[C@@]2(C)CCC(=O)C(C)(C)C2CC[C@@]13C` (stereo not given in full), the Potency was 1.26 µM (active).

Regarding `COc1ccc(C[C@H](N)C(=O)N[C@H]2[C@@H](O)[C@H](n3cnc4c(N(C)C)ncnc43)O[C@@H]2CO)cc1`, the Potency was 0.184 µM (active).

As for `COc1ccc(Oc2c(Cl)cnn(C3c4ccccc4-c4ccccc43)c2=O)cc1`, the Potency is 14.6 µM (active).

`CC1(C)C=CN2C(=O)C3=CCCN3C(=O)[C@@H]2C[C@@]12Nc1ccccc1C2=O`: the Potency entry is “inactive”.

`CCC(C)/C=C(C)/C=C/C1=CC2=C(Cl)C(=O)C(C)(OC(C)=O)C(=O)C2=CN1C(CCC(=O)O)C(=O)O` (stereo not given): the Potency entry was “inactive”.
